Assay in all cases: NCI-60 one-dose screen, 48 h (100 = growth as untreated, 0 = no growth, -100 = all killed)
One assay has as its system HT29 colon. The settings on record: 10 µM unless noted.
Another assay has as its system SNB-75 CNS. The settings on record: 10 µM unless noted.
For the next assay, the system named is SNB-19 CNS. The settings on record: 10 µM unless noted.
The next assay has as its system PC-3 prostate. The settings on record: 10 µM unless noted.
Another assay has as its system SK-MEL-5 melanoma. The settings on record: 10 µM unless noted.
For the next assay, the system named is UACC-62 melanoma. The settings on record: 10 µM unless noted.
The subject of the next assay is SK-MEL-28 melanoma. The settings on record: 10 µM.
The next assay deals with SK-MEL-2 melanoma. The settings on record: 10 µM unless noted.
The subject of the next assay is SN12C renal. The settings on record: 10 µM unless noted.
In the next assay the test system is UO-31 renal. The settings on record: 10 µM unless noted.
Another assay relates to TK-10 renal. The settings on record: 10 µM unless noted.
The next assay has as its system ACHN renal. The settings on record: 10 µM unless noted.
For the next assay, the system named is CAKI-1 renal. The settings on record: 10 µM unless noted.
The next assay has as its system A498 renal. The settings on record: 10 µM unless noted.
Another assay deals with CCRF-CEM leukemia. The settings on record: 10 µM unless noted.
Another assay has as its system MOLT-4 leukemia. The settings on record: 10 µM unless noted.
For another assay, the system named is SR leukemia. The settings on record: 10 µM unless noted.
The next assay deals with LOX IMVI melanoma. The settings on record: 10 µM unless noted.
The next assay relates to EKVX NSCLC. The settings on record: 10 µM unless noted.

Compounds without any hit were thinned out: in the full panel of roughly 83,000, 20% have a hit.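 Step 1: grow cells in 96-well plates. Step 2: add test compound at a single concentration. Step 3: incubate 48 h. Step 4: record percent growth.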 Unmarked numbers belong to inactive results. The source made the active and inactive calls. The calls were made as follows: active = growth percent below 10; inactive = the rest.

With `COc1ccccc1CNC(=O)C1c2ccccc2C(=O)N(CC(C)C)C1c1cccs1` (stereo not given), the growth is 11.9% in the assay with HT29 colon; 67.5% with SNB-75 CNS; 90.6% with SNB-19 CNS; 47.8% in the assay with PC-3 prostate; 52.2% with SK-MEL-5 melanoma; 46.4% in the assay on UACC-62 melanoma. Also, the growth in the assay on SK-MEL-28 melanoma is 58.1%; in the assay with SK-MEL-2 melanoma, 87.2%; in the assay with SN12C renal, 76.6%; in the assay on UO-31 renal, 92%; with TK-10 renal, 75.9%; with ACHN renal it was 54.2%. The growth in the assay on CAKI-1 renal is 53.4%; in the assay with A498 renal it was 42.4%; in the assay on CCRF-CEM leukemia, 24%; in the assay on MOLT-4 leukemia it was 27.1%; with SR leukemia it was 17.3%.

Consider `CCOC(=O)C1=C(C)N=c2s/c(=C\c3cc(Cl)ccc3O)c(=O)n2C1c1ccc(OC)cc1` (stereo not given), for which the growth is 72.9% in the assay with HT29 colon; 89% in the assay with SNB-75 CNS; 99% in the assay with SNB-19 CNS; 85.2% with PC-3 prostate; 88.5% in the assay with SK-MEL-5 melanoma; 94% in the assay on UACC-62 melanoma. Besides, the growth in the assay with LOX IMVI melanoma was 95.2%; in the assay on SK-MEL-28 melanoma it was 106%; with SK-MEL-2 melanoma, 94.6%; with SN12C renal, 93.8%; in the assay with UO-31 renal, 58.8%; in the assay with TK-10 renal, 94.1%. The growth in the assay with ACHN renal was 99.4%; in the assay with CAKI-1 renal, 96.5%; in the assay on A498 renal it was 76.1%; in the assay on CCRF-CEM leukemia it was 85.3%; in the assay with MOLT-4 leukemia, 96.4%; with SR leukemia, 86%.

Turning to `Cn1cc([C@@H]2Nc3ccc4[nH]ncc4c3[C@H]3[C@H]4CCC(C4)[C@H]32)c(C(F)(F)F)n1`, the growth in the assay on HT29 colon was 16%; in the assay with SNB-75 CNS, 13.1%; with SNB-19 CNS, 50.7%; in the assay with PC-3 prostate it was 52.1%; in the assay with SK-MEL-5 melanoma, 30.5%; in the assay with UACC-62 melanoma, 30.4%. The growth with LOX IMVI melanoma is 44.2%; in the assay on SK-MEL-28 melanoma, 62%; in the assay with SK-MEL-2 melanoma it was 21.1%; in the assay with SN12C renal, 50.6%; in the assay with UO-31 renal, 49.6%; in the assay with TK-10 renal, 65.6%. For the same compound, the growth with ACHN renal is 50.5%; in the assay on CAKI-1 renal, 35.3%; with A498 renal, 8.35% (active); in the assay on CCRF-CEM leukemia, 27.6%; with MOLT-4 leukemia it was 29.4%.

Turning to `CC[C@]1(O)C[C@@H]2CN(CCc3c([nH]c4ccccc34)[C@@](C(=O)OC)(c3cc4c(cc3OC)N(C)[C@H]3[C@@](O)(C(=O)OC)[C@H](OC(=O)CCCBr)[C@]5(CC)C=CCN6CC[C@]43[C@@H]65)C2)C1`, the growth in the assay with HT29 colon was 4.86% (active); in the assay on SNB-75 CNS, 13.2%; in the assay on SNB-19 CNS, 28.8%; in the assay on PC-3 prostate, 20.1%; with SK-MEL-5 melanoma, -42.8% (active); in the assay on UACC-62 melanoma, 34.8%. Also, the growth with LOX IMVI melanoma is 8.02% (active); with SK-MEL-28 melanoma, 67.3%; in the assay with SK-MEL-2 melanoma, 13.6%; with EKVX NSCLC it was 31%; with SN12C renal, 23.9%; with UO-31 renal, 37.7%. The growth in the assay with ACHN renal was 28.2%; in the assay on CAKI-1 renal, 9.84% (active); with A498 renal, -1.7% (active); with CCRF-CEM leukemia, 6.76% (active); in the assay with MOLT-4 leukemia, 17.3%.

`CCCCc1ccc(NS(=O)(=O)c2cc3c4c(c2)CCN4C(=O)CC3)cc1`: the growth in the assay on HT29 colon is 29.9%; in the assay on SNB-75 CNS, 33.9%; in the assay on SNB-19 CNS, 26.8%; in the assay on PC-3 prostate, 38.3%; in the assay with SK-MEL-5 melanoma it was 0.989% (active); with UACC-62 melanoma it was -28.9% (active). Besides, the growth in the assay on SK-MEL-28 melanoma was 40.5%; in the assay on SK-MEL-2 melanoma, 40.8%; with SN12C renal it was 9.46% (active); with UO-31 renal, 5.85% (active); with TK-10 renal it was 33.8%; in the assay on ACHN renal, 15.5%. In addition, the growth in the assay on CAKI-1 renal is 9.87% (active); in the assay with A498 renal, -27.7% (active); in the assay with CCRF-CEM leukemia, 5.87% (active); in the assay on MOLT-4 leukemia it was 1.64% (active).

Take `COc1ccc(-n2c(C(O)c3ccccc3)n[nH]c2=S)cc1` (stereo not given): the growth in the assay with HT29 colon is 113%; in the assay with SNB-75 CNS, 89.6%; with SNB-19 CNS it was 99.7%; with PC-3 prostate it was 120%; with SK-MEL-5 melanoma, 107%; in the assay on UACC-62 melanoma, 88.2%. The growth with LOX IMVI melanoma was 91.4%; with SK-MEL-28 melanoma it was 115%; with SK-MEL-2 melanoma, 96.7%; in the assay with SN12C renal, 88.2%; in the assay on UO-31 renal, 79.6%; in the assay on TK-10 renal it was 101%. In addition, the growth in the assay on ACHN renal is 95.5%; with A498 renal, 103%; in the assay on CCRF-CEM leukemia, 98.4%; in the assay on MOLT-4 leukemia, 83.4%.

Consider `COc1ccc(-c2nnc(COc3ccc(C(=O)/C=C/c4ccco4)cc3)o2)cc1`, for which the growth is 20.3% in the assay on HT29 colon; 60.1% in the assay on SNB-75 CNS; 78.1% with SNB-19 CNS; 86.2% in the assay with PC-3 prostate; 85.9% in the assay on UACC-62 melanoma; -30.5% (active) in the assay on LOX IMVI melanoma. Further, the growth with SK-MEL-28 melanoma is 90.9%; in the assay with SK-MEL-2 melanoma it was 132%; with SN12C renal, 68.1%; in the assay with UO-31 renal, 53.5%; in the assay with TK-10 renal, 95.3%; with ACHN renal, 85.9%. Also, the growth in the assay with CAKI-1 renal was 67.2%; in the assay on A498 renal, 115%; in the assay with CCRF-CEM leukemia it was 10.7%; in the assay on MOLT-4 leukemia, 41.9%; in the assay with SR leukemia it was 0.0515% (active).

With `O=S(=O)(Nc1ncccn1)c1ccc(NC2Nc3nc4ccccc4nc3S2)cc1` (stereo not given), the growth in the assay with HT29 colon was 106%; in the assay with SNB-75 CNS, 84.9%; with SNB-19 CNS it was 99.3%; with PC-3 prostate it was 101%; in the assay on SK-MEL-5 melanoma, 98.7%; with UACC-62 melanoma it was 93.7%. Besides, the growth is 94.2% with LOX IMVI melanoma; 98.7% in the assay with SK-MEL-28 melanoma; 106% in the assay on SK-MEL-2 melanoma; 90.7% in the assay on EKVX NSCLC; 97.7% in the assay with SN12C renal; 78.5% in the assay with UO-31 renal. The growth was 109% in the assay with TK-10 renal; 98.5% with ACHN renal; 94% in the assay with CAKI-1 renal; 99.3% with A498 renal; 104% in the assay with CCRF-CEM leukemia; 99.7% in the assay with MOLT-4 leukemia. The growth in the assay with SR leukemia is 102%.

Turning to `O=C1C(=O)c2c(ccc3ccccc23)-c2ccccc21`, the growth in the assay on HT29 colon is 61.5%; in the assay with SNB-75 CNS it was 26.2%; in the assay with SNB-19 CNS it was 18.9%; in the assay on PC-3 prostate it was 5.79% (active); in the assay with SK-MEL-5 melanoma, -69.9% (active); in the assay with UACC-62 melanoma it was -25.2% (active). Also, the growth with LOX IMVI melanoma was -33.2% (active); in the assay with SK-MEL-28 melanoma, 3.64% (active); in the assay on SK-MEL-2 melanoma it was -68.8% (active); with EKVX NSCLC it was 100%; with SN12C renal, -38.6% (active); in the assay on UO-31 renal, -32.4% (active). In addition, the growth was 14.7% in the assay with TK-10 renal; 1.97% (active) with ACHN renal; -17% (active) with CAKI-1 renal; 108% with A498 renal; -31.3% (active) in the assay with MOLT-4 leukemia; 5.07% (active) in the assay on SR leukemia.

The record behind these values is PubChem BioAssay (NCI).
